Compound activity: PubChem, National Center for Advancing Translational Sciences (NCATS)
A selection: hits, their analogues and other compounds. The true share with any hit is near 7.9%.
SW480 rereplic: induces DNA re-replication in SW480 colon adenocarcinoma cells; SW480 DNA re-replication, Hoechst DNA content imaging, 48 h; Potency, µM (titrated, usually from 46.1 µM), inactives show top-dose re-replication activation, hits mostly activators; 340,000 compounds, 1.8% hits; AID 624297; also: % of control where 0% means no effect; nearly all actives have a fitted effect of over 55% in size
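First, 250 cells per well were seeded. Next, compound or vehicle (23 nL) was pinned in, plates sat 48 hr at 37 C. Finally Hoechst was added for 40 min before fluorescence scanning.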
HT1080 IDH1KD tx: HT-1080 IDH1 knockdown cell toxicity (counter line); HT-1080 IDH1 knockdown viability, ATP luminescence, 48 h; Potency, µM (titrated, usually from 46.1 µM), for the others: at the highest dose activity, negative = toxicity, usual class: cytotoxic; 360,000 compounds, 2% hits; AID 686971;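 also: 0% = DMSO wells and -100% = cell-free medium wells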
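In this qHTS, HT-1080 cells depleted of IDH1 are exposed for 48 h at 37 °C to compound titrations. Toxicity is scored from CellTiter-Glo luminescence, with DMSO as full viability and medium alone as none.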
MCF10A rerep: inducers of DNA re-replication in MCF 10A breast cells; Potency, µM (highest dose often 46.1 µM), for the others: at the top dose activity, positive = re-replication, usual class: activators; MCF 10A DNA re-replication, Hoechst nuclear intensity, 48 h; 350,000 compounds, 2.9% hits; AID 624296; also: % of control where 0% means no effect; nearly all actives have a fitted effect of over 50% in size
KB-V1 cytotox: kills drug-selected multidrug resistant KB-V1 cells; KB-V1 MDR cells viability, CellTiter-Glo, 72 h; Potency, µM (titrated, usually from 46.1 µM), most hits filed as cytotoxic; 400,000 compounds, 3.4% hits; also: % is scaled to controls: 0 for no effect and ±100 for the full control effect; nearly all actives have a fitted effect of over 60% in size
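Cytotoxicity via CellTiter-Glo luminescence after 72 h compound exposure at 37 degrees C. Cells: drug-selected KB-V1 line, DMEM phenol-red free plus 10% FBS. Compounds tested at multiple concentrations; normalized data fitted to concentration-effect curves.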
HT1080-NT tox: kills 2HG-producing HT-1080-NT fibrosarcoma cells; HT-1080-NT fibrosarcoma viability, CellTiter-Glo ATP luminescence, 48 h; Potency, µM (titrated, usually from 46.1 µM), inactives show at the top dose activity, negative = less viability, usual class: cytotoxic; 360,000 compounds, 1.6% hits;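 also: NT is the 2HG producing partner of a matched IDH1 knockdown line; 0% = DMSO-treated cells and -100% = media-only wells without cells; nearly all actives have a fitted effect of over 55% in size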
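Viability by CellTiter-Glo luminescence after 48 h compound exposure at 37C of HT-1080-NT cells (750/well, RPMI, 5% FBS). % activity scaled between DMSO wells and medium-only wells, then curve-fitted and categorized by curve class.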
KB-3-1 tox: KB-3-1 parental cell cytotoxicity. AID 1347075. KB-3-1 viability, CellTiter-Glo ATP luminescence, 72 h. 400,000 compounds, 1.4% hits. Potency, µM (series often up to 46.1 µM), most hits filed as cytotoxic; also: % is scaled to controls: 0 for no effect and ±100 for the full control effect; nearly all actives have a fitted effect of over 60% in size
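Cytotoxicity measured as CellTiter-Glo luminescence after 72 h at 37 C. Compound titrations were pinned onto drug-naive KB-3-1 parental adenocarcinoma cells grown in DMEM with 10% FBS, and normalized data fitted to concentration-response curves.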
The depositor's hits bear a star; i = inactive; u = inconclusive; x = not tested or not shown; ! = repeats disagree; [ ] = remark or other dose. Calls follow the shape of the dose curve; as a rule, active = well fitted curve in the direction sought with a large enough effect; inconclusive = small, poorly fitted or top-dose-only effect, or another doubt; inactive = no such curve, though single readings can be large; an effect the other way counts as inactive or inconclusive. Potency is read from the fitted curve at half-maximal effect.

SMILES | SW480 rereplic | HT1080 IDH1KD tx | MCF10A rerep | KB-V1 cytotox | HT1080-NT tox | KB-3-1 tox
CCc1ccccc1Nc1nn2c(=O)c3ccc(C(=O)NCc4ccccn4)cc3nc2s1 | u | 0.029µM* | u | i | 0.26µM* | u
Cc1ccc(-c2nc3ccccc3s2)cc1S(=O)(=O)N1CCOCC1 | -10% | 18µM* | u | i | -40% | i
NS(=O)(=O)c1ccc(Sc2nc3ccccc3s2)c([N+](=O)[O-])c1 | -22% | 7.3µM* | 5.8µM* | u | u | i
Cc1ccc(-c2cc(C(=O)N3CCN(c4ncccn4)CC3)c3ccccc3n2)cc1 | 7% | u | u | u | u | i
CCOC(=O)c1ccccc1NC(=O)C1CC(=O)N(C2CCCCC2)C1 (stereo not given) | 4% | 14% | -4% | i | 10% | i
Cc1ccc(N(CC(=O)Nc2cccc(Cl)c2C)S(=O)(=O)c2c(C)noc2C)cc1 | x | x | x | i | x | u
O=C(N/N=C/c1ccccc1[N+](=O)[O-])c1ccc(CN2CCOCC2)cc1 | -3% | 14% | 6% | i | 6% | i
O=C(/C=C/c1ccccc1)CCN1CCCCC1 | 2.9µM* | u | 6.5µM* | 26µM* | u | u
CCCCn1c(-c2ccc(Br)cc2F)nc2c1c(=O)[nH]c(=O)n2CC(C)C | 1% | -24% | 18µM* | i | u | i
COC(=O)C[C@H]1c2cc(F)ccc2S(=O)(=O)N1C1CC1 | x | x | x | u | x | i
CCCCN(CCCC)CC(O)CN(c1cc([N+](=O)[O-])ccc1OC)S(=O)(=O)c1ccccc1 (stereo not given) | u | u | 13% | 2.6µM* | u | u
CCOC(=O)/C=C/C(=O)OCC(=O)Nc1ccc(Cl)cn1 | 1% | 14% | 21µM* | i | 15% | i
COc1ccc(C)c2sc(N(Cc3cccnc3)C(=O)COc3ccccc3)nc12 | x | x | x | i | x | i
CC(=O)Nc1cc(-c2cccc(C(=O)NCCO)c2)cn2c(-c3ccc(F)cc3)cnc12 | x | -26% | x | i | u | i
CC(C)=C1C2CCC1C1C(=O)N(CCc3ccccc3)C(=O)C21 (stereo not given) | -118% | 20% | 22% | 10µM* | 10% | i
O=C1C2C3c4ccccc4C(Br)(c4ccccc43)C2C(=O)N1c1ccccc1O (stereo not given) | 18µM* | 12% | -7% | i | 6% | i
O=C(CSCc1ccc(F)cc1)N1CCN(c2ccccc2)CC1 | 7% | -9% | 10% | u | 4% | i
Cc1ccc2nc(SCn3nnc4ccccc4c3=O)[nH]c2c1 | 0% | -8% | u | 23µM* | -2% | i
CC(C)c1ccc(/C=C/C(=O)NC(=S)Nc2ccc(CN3CCOCC3)cc2)cc1 | 23% | u | 23µM* | u | u | i
Cc1ccc(/C=N/NC(=O)c2nnn(-c3nonc3N)c2CSc2ccccc2)s1 | 13µM* | 27% | 21µM* | i | 11% | i
Cc1ccc(OCCNS(=O)(=O)c2ccc(N3CCCC3=O)cc2)cc1C | u | -2% | 20% | 16µM* | u | u
Cc1cccc(-c2nsc(SCC(=O)NCc3ccc4c(c3)OCO4)n2)c1 | -2% | 0% | 0% | i | -11% | i
C=CCOc1ccc(C(=O)/C=C2/C(=O)Nc3ccccc32)cc1 | u | u | u | i | u | i
CC1CCN(S(=O)(=O)c2ccc3nc(-c4ccccn4)cc(C(=O)NCCN(C)Cc4ccccc4)c3c2)CC1 | 0% | 8% | 0.73µM* | i | 2% | u
CC(C)Cn1c(-c2csc3c2CCCC3)n[nH]c1=S | -8% | 0% | 9% | 21µM* | 17% | i
SMILES | SW480 rereplic | HT1080 IDH1KD tx | MCF10A rerep | KB-V1 cytotox | HT1080-NT tox | KB-3-1 tox
CCc1ccc(CN2CCN(C(=O)c3cccc(OC)c3OC)CC2)cc1 | 1%[9.22 µM] | 14µM* | -7% | u | -12% | i
Cc1nc(N2CCN(C(=O)c3ccco3)CC2)c2c3c(sc2n1)CCC3 | -4% | -29% | 0% | 8.2µM* | -29% | u
CC1CN(Cc2nc3c(c(=O)[nH]c(=O)n3C)n2CCCc2ccccc2)CC(C)O1 (stereo not given) | -11% | 2% | 2% | 3.3µM* | 0% | i
CC(=O)N1N=C(c2ccc(C)cc2)CC1c1ccco1 (stereo not given) | -10% | -10% | u | i | -7% | i
Nc1nonc1-n1nnc(C(=O)N/N=C/c2ccccc2)c1CSc1ccccc1 | u | -6% | u | i | -4% | i
O=C(N/N=C/c1ccc([N+](=O)[O-])o1)c1sc2ccccc2c1Cl | 14% | u | u | u | -24% | u
Cc1ccccc1CNc1nc(N(C)C)nc2c1cnn2C | x | x | x | i | x | i
COc1ccc(CNC(=O)Nc2nc(C(N)Cc3ccc(Cl)cc3)cs2)cc1 (stereo not given) | x | 16µM* | x | u | u | u
CCOC(=O)CNC(=S)N(Cc1cccs1)C1CCCCC1 | -41% | 15% | -1% | 7.3µM* | 5% | i
COc1ccc(CCNC(=O)CCCCCn2c(=O)[nH]c3cc(OC)c(OC)cc3c2=O)cc1OC | x | x | x | i | x | i
CCOC(=O)c1c(C)[nH]c(C)c1S(=O)(=O)NCC(=O)Nc1cccc(C#N)c1 | x | x | x | i | x | i
Cc1cc(NC(=O)CSc2nnc(-c3ccccc3)o2)no1 | -6% | -18% | -1% | i | -9% | i
CC(C)(C)c1csc(NC(=O)c2ccccc2O)n1 | -10%[9.22 µM] | u | u | u | u | u
Cc1ccc2sc3ccc(NC(=O)c4ccccc4Cl)cc3c(=O)c2c1 | 13µM* | u | u | u | u | u
CCN(CC)C(=O)C1=C(C)N(CCC2=CCCCC2)C(=O)C(CC(=O)NCCCCc2ccccc2)C1 (stereo not given) | x | 15% | x | i | -2% | i
O=C(CN1C(=O)CCc2cc(S(=O)(=O)N3CCOCC3)ccc21)NCc1ccc(Cl)cc1 | x | x | x | i | x | i
O=C(Nc1ccccc1)N(Cc1ccccc1)C1=NCCS1 | -1% | 9% | -1% | i | 14% | i
COc1ccc2nc(NC(=O)C3CCCN3S(=O)(=O)c3ccc(C)cc3)sc2c1 (stereo not given) | 5% | -1%[9.24 µM] | 15% | 18µM* | -10% | i
Cc1ccccc1OCC(=O)NCC(=O)OCC(=O)c1ccc2c(c1)CCCC2 | x | x | x | i | x | u
CCn1ncc(Br)c1C(=O)Nc1ccccc1C(=O)OC | 2% | 2% | 3% | u | 1% | 21µM*
